The whole screen tested about 370,000 compounds, of which about 2,000 (0.54%) were called active. The sample as a whole holds a higher share of actives than the screen did. Values without a mark were called inactive. Rule as the data show it: active = inhibition above about 30%; inactive = the rest.

The test system of the assay is Crimean-Congo hemorrhagic fever virus L polyprotein viral ovarian tumor (vOTU) protease domain. In words: CCHFV vOTU protease inhibitors, primary screen, biochemical, Pep-AMC substrate, fluorescence (AID 651958). Also: 0% = vehicle wells with enzyme and 100% = no enzyme wells. Conditions: at 11.5 µM, active compounds read high.
What is called inhibition is the drop in the measured response relative to a control, in per cent. `O=C(NCc1ccc(F)cc1)c1cc(C2CCCCN2C(=O)c2ccccn2)on1` (stereo unspecified): the inhibition is 11.8%.

In the case of `COc1ccc2c(c1)C(C)=CC(C)(C)N2C(=O)CNCc1ccc2c(c1)OCO2`, the inhibition was -2.62%.

Regarding `COc1ccc(C(=O)OCC(=O)c2ccc(C)c(S(=O)(=O)N3CCOCC3)c2)cc1OC`, the inhibition was -12.5%.

On to `NC(=O)COc1ccc(C23CC4CC(CC(C4)C2)C3)cc1`, for which the inhibition is -6.98%.

As for `COc1ccc(C(=O)COC(=O)c2ccc([N+](=O)[O-])s2)cc1OC`, the inhibition was 34.1% (active).

In the case of `COc1ccc(/C=C2\N=C3CCCN3C2=O)cc1`, the inhibition is 5.48%.

For `CC(C)CCNC(=O)Cn1c(=O)oc2cc(S(=O)(=O)N3CC(C)CC(C)C3)ccc21` (stereo unspecified), the inhibition was 7.1%.

Regarding `COC(=O)c1ccccc1N=Nc1c(C)[nH][nH]c1=O`, the inhibition was -9.29%.

For `O=C(OCC(=O)c1cccs1)c1ccc([N+](=O)[O-])o1`, the inhibition is 31.4% (active).

Take `CCOc1ccc(-c2cn(S(=O)(=O)c3cccc4nsnc34)nc2N)cc1`: the inhibition is 7.56%.

For the molecule `CCOC(=O)N1CCC(C(N)=O)CC1`, the inhibition is 8.61%.

As for `Cc1ncc([N+](=O)[O-])n1CCOC(=O)c1ccc(Br)cc1`, the inhibition was -0.48%.

`O=C(Nc1cccc(S(=O)(=O)N2CCCCC2)c1)c1cncc(Br)c1`: the inhibition was 17.5%.

Regarding `Cc1coc2c(O)cc3c(c12)OC1(N2CCCCC2)C(=O)NCCCC31` (stereo unspecified), the inhibition is 51.9% (active).

In the case of `Cc1ccc(CSc2nc(-c3ccccc3)c(C#N)c(=O)[nH]2)cc1`, the inhibition was 39.9% (active).

For `O=C(Nc1cc(S(=O)(=O)Nc2ccc(Cl)cc2)ccc1O)c1ccc(F)cc1F`, the inhibition is 1.4%.

Turning to `CCn1nc(C)c(CN2CCN(Cc3ccc(OC)c(C)c3C)C(CCO)C2)c1C` (stereo unspecified), the inhibition is -10.4%.

With `O=C(O)c1ccccc1/C=N/Nc1ccc(S(=O)(=O)Nc2ccc(Cl)cc2)cc1[N+](=O)[O-]`, the inhibition is 31.2% (active).

Take `CCOC(=O)c1ccc(NC(=O)c2nc[nH]c2C(=O)N[C@@H](CCCCNC(=O)OC(C)(C)C)C(=O)OC(C)(C)C)cc1`: the inhibition was 29.6% (active).

On to `COc1ccc(S(=O)(=O)NC(C)C(=O)N2CCCCCC2)cc1` (stereo unspecified), for which the inhibition was -2.68%.

On to `Clc1ccc(CSc2nnc([C@@H]3CCCN3)o2)cc1`, for which the inhibition is 2.88%.

For `O=C(Nc1ccc(S(=O)(=O)NCC2CCCO2)cc1)c1ccc(F)cc1` (stereo unspecified), the inhibition was 14%.

For the molecule `Cc1ccc(CN2CCCCC(NC(=O)C3CCCCC3)C2=O)cc1` (stereo unspecified), the inhibition was 6.33%.

Consider `CNc1ccc(SC#N)cc1`, for which the inhibition is 7.09%.

`COc1ccc(CCN2C(=O)N(c3ccc(OC)cc3)C(=O)C2CC(=O)Nc2ccc(OC)cc2)cc1` (stereo unspecified): the inhibition was 4.43%.

For the molecule `O=C(NCCc1c[nH]c2ccc(Cl)cc12)c1ccc([N+](=O)[O-])cc1`, the inhibition was -0.42%.

As for `NC1=CC(=O)C(=O)c2cccnc21`, the inhibition was 104% (active).

Turning to `Cc1ccc(NC(=O)c2ccc(S(=O)(=O)NCC3CCCO3)cc2)cc1C` (stereo unspecified), the inhibition is -7.16%.

On to `CC(C)(C)OC(=O)NC(Cc1ccccc1)C(=O)NC(CSC1CCCCO1)C(=O)NN` (stereo unspecified), for which the inhibition is -4.89%.

`Cc1ccc(NC(=O)c2nc[nH]c2C(=O)N[C@@H](CCCCNC(=O)OC(C)(C)C)C(=O)OC(C)(C)C)cc1`: the inhibition is 27.1%.

For `Cc1nc2c(C(=O)NCc3cccs3)cnn2c(C)c1Cc1ccc(F)cc1`, the inhibition is 4.83%.

`CCC1=NN(C(=O)Cc2ccc([N+](=O)[O-])cc2)C(O)(c2ccc(Br)cc2)C1` (stereo unspecified): the inhibition was -9.95%.

For the molecule `Cc1nn(CCCC(=O)NCc2ccccc2Cl)c(=O)c2nccn12`, the inhibition was 3.6%.

Consider `Oc1c(CN2CCN(c3ccc(F)cc3)CC2)cc(Cl)c2cccnc12`, for which the inhibition was 31.6% (active).

With `Cc1ccccc1CSc1nnc(-c2ccccc2)c(=O)[nH]1`, the inhibition is -2.29%.

As for `Cc1cc(C)cc(NC(=S)NCCc2c[nH]c3ccccc23)c1`, the inhibition is 30.6% (active).

In the case of `NCCN1CCN2C(=O)CN(C(=O)c3ccccc3)CC12` (stereo unspecified), the inhibition is 12.1%.

Take `COCCNC(=O)c1onc(CSc2cccc(C)c2)c1C(=O)O`: the inhibition is -0.14%.

Take `Cc1ccc(C(C(=O)NC2CCCC2)N(Cc2ccco2)C(=O)CCC(=O)Nc2ccccn2)cc1` (stereo unspecified): the inhibition is 3.43%.

Take `CCN(CC(=O)Nc1c(F)cccc1F)C(=O)c1cnc(C)cn1`: the inhibition was 32.8% (active).

As for `Cc1ccc(C23CC4CC(CC(C(=O)NCC(=O)O)(C4)C2)C3)cc1`, the inhibition was 12.6%.

For `Oc1ccc(N=Cc2c(O)ccc3ccccc23)cc1`, the inhibition is 63.1% (active).

For `CCNC(=O)N1CCCC(C(=O)c2ccc(-c3ccccc3)cc2)C1` (stereo unspecified), the inhibition was -6.51%.

Take `Cc1cccc(N)c1SC1CCCCC1O` (stereo unspecified): the inhibition is -10%.

Regarding `O=C1Cc2ccccc2Sc2ccc(Cl)cc21`, the inhibition is 7.8%.

As for `OCc1nc(CO)n(Cc2ccccc2)n1`, the inhibition is -7.04%.

With `COCCCN(C(=S)Nc1c(C)cc(C)cc1C)C(C)c1ccncc1` (stereo unspecified), the inhibition is -6.09%.

For the molecule `CC1(C)CN(CCc2ccccc2)C(=O)[C@H]1CC(=O)Nc1ccc(Br)cc1`, the inhibition was 21.8%.

With `O=C(Nc1cccc2c1CCCC2)C1CCN(C(=O)NC2CCCCC2)CC1`, the inhibition was -8.92%.

Consider `CC1=C(C(=O)N2CCOCC2)CC(CC(=O)NCC2CCCCC2)C(=O)N1Cc1ccc(F)cc1` (stereo unspecified), for which the inhibition is 14%.

Take `O=C(NCCc1ccc(Cl)cc1Cl)c1cc([N+](=O)[O-])c[nH]c1=O`: the inhibition is 30.7% (active).

`COc1ccc(NC(=O)NN2CCN(C)CC2)c(OC)c1`: the inhibition is 4.34%.

Consider `Cc1cc(C)cc(NC(=S)NC2CC3CCCC(C2)N3Cc2cccs2)c1` (stereo unspecified), for which the inhibition was -9.42%.

Take `Cc1nnc(SC(C)C(=O)Nc2ccc(S(=O)(=O)NC3CCCCC3)cc2)s1` (stereo unspecified): the inhibition was 31.6% (active).

With `Cc1ccc(S(=O)(=O)N2CCOCC2)cc1C(=O)NC(=S)N(Cc1ccccc1)C(C)C`, the inhibition was -6.59%.

Regarding `Cn1c(=NC(=O)c2ccco2)sc2cccc(F)c21`, the inhibition is 5.27%.

The record behind these values is PubChem BioAssay AID651958 (The Scripps Research Institute Molecular Screening Center, 2012).
